In the library only some 9.6% were active in any assay of this set; here they are far more common.
bCat KO growth = primary screen for growth suppressors in beta-catenin knockout HCT116 cells (colon tumor, human); viability, % at 10 µM; actives 1.5% (n = 140,000); HCT116 beta-catenin knockout viability, CellTiter-Glo, 60 h; hits give low values;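 active means viability at or under a set limit, the compound median less 4 SD, cut at about 6% in these data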;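 further: 0% = Hyamine 1622 control at 20 µM and 100% = untreated cell control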
HCT116 PTEN-null = growth suppression of PTEN-null HCT116, primary screen, cell-based, CellTiter-Glo; actives 1.2% (n = 140,000); HCT116 PTEN-null viability, 60 h; hits give low values; viability, % at 10 µM;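 active means viability at or below a set limit, 4 SD under the median of all tested compounds, cut at about 3.7% in these data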;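 further: PTEN knockout HCT116 line with beta catenin targeted HCT116 as companion control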
Insulin prom inh = inhibitors of insulin promoter-driven GFP, primary screen, imaging, TRM-6 cells (human fetal islet line), eGFP reporter, cell count | reporter expression induced with tamoxifen | inhibition, % at 2 µM | actives 0.9% (n = 130,000);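 active means inhibition above the mean plus 3 SD, with well images judged a real hit on visual review, cut at about 60% in these data, passing the limit was not always enough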
Ins promoter up = insulin promoter activators in MIN6 cells, imaging, high-content screening, mouse beta cells; MIN6 insulin promoter-GFP reporter; hits give high values; z-score at 5 µM; actives 0.3% (n = 190,000); AID 1625, 2009;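 active means z-score above 3 at 5 µM with at least 500 cells counted in the well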
Lmaj promast = Leishmania major promastigote growth inhibition, primary screen; Leishmania major promastigotes, resazurin fluorescence viability; inhibition, % at 10 µM; actives 9% (n = 200,000); in the data active means inhibition above about 50%;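 further: promastigotes grown with compound for 44 hours at 28 °C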
Autophagy mod = autophagy modulators in MEF cells, primary screen, imaging, high-content, MEF GFP-LC3 | AID 463193, 2010 | actives 0.98% (n = 190,000) | MEF GFP-LC3 puncta imaging; test concentration mostly 10 µM | calls only at 10 µM (by protocol);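 active means percentage of spot-positive cells more than 3 SD above its plate mean, without a fluorescence outlier flag or 80% toxicity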;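 further: spot-positive cell cutoff set from DMSO-treated cells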
Numbers without * were called inactive; i = inactive; u = inconclusive; x = no result shown; + = active, no number.

SMILES	bCat KO growth	HCT116 PTEN-null	Insulin prom inh	Ins promoter up	Lmaj promast	Autophagy mod
CC(C)N1C/C(=C/c2ccsc2)C(=O)/C(=C/c2ccsc2)C1	2.6*	1.5*	x	-0.62	100*	i
Cn1cnnc1SC1c2cccc3cccc(c23)C1NS(=O)(=O)c1ccccc1 (centres undefined)	94	90	-13	1.8	43	i
N#CC1=C(N)C(C#N)(C#N)C(c2cccnc2)C2CC(c3ccccc3)CC=C12 (centres undefined)	83	82	32	-0.48	55*	i
Cc1ccc(-c2noc(CCC(=O)N3CCN(c4cccc(C(F)(F)F)c4)CC3)n2)cc1	60	64	-19	-0.2	-6	i
COc1ccc(C(=O)c2c(C(F)(F)F)oc3c2C(=O)c2ccccc2C3=O)cc1	1.2*	1.8*	14	-5	100*	i
C=C(C)COc1ccc2oc(C)c(C(=O)OCCOC)c2c1	98	109	-18	-0.03	-4	i
COc1cc(CO)c(Br)cc1OCC(=O)Nc1ccccc1C	x	x	30	0.7	-2	i
Cc1ccc(CNC(=O)Cn2cncn2)cc1	92	107	24	x	-11	i
COC(=O)c1sccc1NC(=O)CSCCc1ccncc1	x	x	-50	-1	-4	i
COc1ccc(C(=O)C2CCCN(C(=O)c3noc4c3CCCC4)C2)cc1F (centres undefined)	x	x	x	-0.27	0	i
CN1C(=O)/C(=C\C(=O)c2cccs2)c2ccccc21	x	x	x	0.54	100*	i
COc1ccc(NC(=O)c2cccs2)cc1O	103	108	x	0.09	-5	i
C/C(CC(=O)Nc1ccc(N(C)C)cc1)=N\NC(=O)Cc1csc(N)n1	102	98	11	-0.03	75*	i
Cc1ccc2nc3sc(C(=O)Nc4c(C)[nH]c(=O)[nH]c4=O)c(N)c3cc2c1	98	94	x	x	-5	i
c1ccc(-c2cnn3c(-c4ccccc4)c(-c4ccccc4)nc3n2)cc1	46	41	x	17*	26	u
Cc1ccccc1-c1noc(N)c1C#N	73	64	6	-0.16	40	i
COc1ccc(/C=C2\SC(=S)N(CC(=O)N3CCN(C)CC3)C2=O)cc1	x	x	x	0.24	x	x
O=C(CSc1ncc(S(=O)(=O)c2ccccc2)c(=O)[nH]1)Nc1ccccc1Cl	x	x	x	0.56	x	x
Cc1cc(/C=C(/C#N)c2cccc(F)c2)c(C)n1-c1cccnc1	69	60	x	-0.33	99*	i
CCC(C(=O)OCC(=O)Nc1cccc(S(=O)(=O)NC2=NCCCCC2)c1)c1ccccc1 (centres undefined)	x	x	x	4*	-1	i
CCCN1CCN(C(=S)NCc2ccc(Cl)cc2)CC1	x	x	x	-1.3	81*	i
COc1ccc2nc3oc(C(=O)Nc4ccc(OC)c(OC)c4)cc3cc2c1	93	91	48	0.44	-6	i
O=C(Nc1c(C(=O)N2CCCC2)cnn1-c1ccccc1)c1cccc(F)c1	93	90	-226	x	-5	i
COc1ccc(-c2c(C)oc3c(CN4CCN(C)CC4)c(O)ccc3c2=O)cc1	87	105	x	1.4	99*	+
O=C(CN1CCCc2ccccc21)N/N=C/c1c(O)ccc2ccccc12	8	9	-26	0	99*	i
SMILES	bCat KO growth	HCT116 PTEN-null	Insulin prom inh	Ins promoter up	Lmaj promast	Autophagy mod
O=C(Nc1ccc(NC(=O)c2cccs2)cc1Cl)c1ccco1	x	x	-19	-1	13	i
COc1ccccc1C(=O)NNC(=S)NC(=O)c1cc(OC)c(OC)c(OC)c1	x	x	0	-1	-6	i
COc1ccccc1C(c1nnnn1Cc1ccccc1)N1CCN(c2nc3ccccc3s2)CC1 (centres undefined)	65	60	0	-5.1	91*	i
Brc1ccc(-c2cn3c(n2)CCc2ccc4cccnc4c2-3)cc1	63	63	-8	0	100*	i
CCN(C(=O)COC(=O)c1cc(-c2ccc3cc(OC)ccc3c2)nc2ccccc12)C1CCS(=O)(=O)C1 (centres undefined)	86	69	24	-0.08	98*	i
Cc1cc(O)c(/C=N/Nc2ccc(F)cc2)c(=O)o1	x	x	x	-1	70*	i
COc1cc(/C=N/NC(=O)CCN2CCN(Cc3ccccc3)CC2)cc(OC)c1OC	74	79	-42	-0.27	52*	i
Cc1ccc(C(=O)Nc2cccnc2Oc2ccc(Cl)cc2)cc1	x	x	x	0.98	x	x
CC(C)CC(NC(=O)c1ccc(Cl)cc1)C(=O)OCC(=O)c1ccc2c(c1)NC(=O)CO2 (centres undefined)	69	65	-16	-1.1	64*	i
COc1cccc(C(=O)NC(=S)Nc2ccc(Cl)cc2C(=O)O)c1	x	x	x	-0.24	x	x
CC(=O)c1sc(NC(=O)c2ccccc2C)nc1C	x	x	14	0.15	10	i
CCOc1cc(CNC(C)(C)CO)cc(Br)c1OCc1ccc(Cl)cc1Cl	0.8*	0.8*	14	-0.43	100*	i
O=C(Nc1cccc(Cl)c1)N1CCN(C/C=C/c2ccccc2)CC1	70	72	-22	0.16	4	i
Cc1ccc(S(=O)(=O)NNC2=NCCCCC2)cc1	x	x	17	-0.71	-6	i
O=S(=O)(NCCN1CCOCC1)c1ccc(Cl)s1	x	x	x	0.2	-1	i
O=C(CN1CCN(CC(=O)Nc2ccccc2C(F)(F)F)CC1)Nc1ccccc1F	89	92	85*	0.63	0	i
O=C1NC(Cc2c[nH]c3ccccc23)C(=O)N1Cc1cccc2ccccc12 (centres undefined)	84	76	x	1.2	34	i
Cc1ccc2c(c1)-c1c(cnn1CC(=O)Nc1ccccc1N1CCN(C)CC1)CO2	20	22	x	x	22	i
Cc1cc2[nH]c3c(c[n+](C)c4ccccc34)c2cc1C	x	x	x	u	100*	+
N=C1S/C(=C\c2ccco2)C(=O)N1c1nccs1	x	x	x	0.71	90*	i
COc1ccc(-c2nn(-c3ccccc3)cc2/C=N/NC(=O)c2cccc(S(=O)(=O)Nc3ccccc3Cl)c2)cc1	22	25	14	-0.39	81*	i
O=c1c(Oc2ccccc2Br)c(C(F)(F)F)oc2c(CN3CCCC3)c(O)ccc12	88	71	-19	-0.23	86*	i
CCOc1cc(C2NC(=O)NC(C)=C2C(=O)OCc2ccccc2)ccc1O (centres undefined)	83	93	x	0	2	i
O=C(NCc1ccc2c(c1)OCO2)c1cccc(N2CCCC2=O)c1	99	108	0	-0.52	-15	i
O=C(NC(NC(=S)Nc1ccc(Cl)cc1Cl)C(Cl)(Cl)Cl)c1cccc([N+](=O)[O-])c1 (centres undefined)	4.1*	3.3*	10	0.64	100*	i
Cc1cccn2c(=O)c(/C=C(\C#N)C(N)=O)c(Oc3ccccc3)nc12	x	x	x	0.02	x	x
CCOC(=O)N1CCC(NC(=O)C2CCCN(Cc3nc(-c4cccc(Cl)c4)oc3C)C2)CC1 (centres undefined)	28	26	x	u	10	i
COc1ccc2c(c1)-c1nc(/N=C/c3cccc(OC)c3O)sc1CC2	84	89	47	-0.09	61*	i
CCN1CCN(CCNC(=O)CSCc2nc(-c3ccc(OC)c(OC)c3)oc2C)CC1	92	100	-39	-0.11	88*	i

Source: PubChem (several laboratories)
